# Results: the supplement of paper PMC10849652
# About 7,900 targets were measured; listed, in parts, are those with a hit and a random draw of the rest. About 0.6% of all pairs of compound and target were hits. Values without a mark were called inactive.
# Compound: c1cn2cc(-c3ccc4cn[nH]c4c3)nc(Nc3ccc(N4CCOCC4)cc3)c2n1 [entospletinib]
# Test: log2 fold change, soluble protein after heating vs DMSO (PISA); higher = thermal stabilisation; K562 cells, 10 uM, 30 min; active = over 0.2 and 3.5 SD of the protein, either way, in both replicates (recomputed)
# Outline: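 Soluble protein was quantified by TMTpro 16plex LC-MS/MS after channel sums were equalised. It was obtained as the supernatant after 21,000xg for 90 min from pooled aliquots of K562 cells (2×10^6 cells/mL, 10 μM compound, 30 min) heated for 3 min across 48°C-58°C and extracted in PBS with 0.5% NP-40 at 4°C. Thermal stability values are relative to control samples and come from duplicates. They are given as log2 fold changes.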
# Chain of UniProt Q9UK97 (Q9UK97 whole entry, looked up): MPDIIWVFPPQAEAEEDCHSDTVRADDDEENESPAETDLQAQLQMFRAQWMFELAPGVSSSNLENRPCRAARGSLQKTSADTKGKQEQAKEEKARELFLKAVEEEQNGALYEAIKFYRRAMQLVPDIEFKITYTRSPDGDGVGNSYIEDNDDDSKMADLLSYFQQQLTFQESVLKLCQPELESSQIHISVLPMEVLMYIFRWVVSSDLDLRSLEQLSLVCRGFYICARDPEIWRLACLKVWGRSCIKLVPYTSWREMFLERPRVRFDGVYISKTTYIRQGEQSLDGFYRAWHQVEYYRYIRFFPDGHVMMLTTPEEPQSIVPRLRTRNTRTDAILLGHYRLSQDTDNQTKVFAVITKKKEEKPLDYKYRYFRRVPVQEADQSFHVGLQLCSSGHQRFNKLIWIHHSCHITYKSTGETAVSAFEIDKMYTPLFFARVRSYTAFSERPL
# Chain of UniProt P04035 (P04035 whole entry, looked up): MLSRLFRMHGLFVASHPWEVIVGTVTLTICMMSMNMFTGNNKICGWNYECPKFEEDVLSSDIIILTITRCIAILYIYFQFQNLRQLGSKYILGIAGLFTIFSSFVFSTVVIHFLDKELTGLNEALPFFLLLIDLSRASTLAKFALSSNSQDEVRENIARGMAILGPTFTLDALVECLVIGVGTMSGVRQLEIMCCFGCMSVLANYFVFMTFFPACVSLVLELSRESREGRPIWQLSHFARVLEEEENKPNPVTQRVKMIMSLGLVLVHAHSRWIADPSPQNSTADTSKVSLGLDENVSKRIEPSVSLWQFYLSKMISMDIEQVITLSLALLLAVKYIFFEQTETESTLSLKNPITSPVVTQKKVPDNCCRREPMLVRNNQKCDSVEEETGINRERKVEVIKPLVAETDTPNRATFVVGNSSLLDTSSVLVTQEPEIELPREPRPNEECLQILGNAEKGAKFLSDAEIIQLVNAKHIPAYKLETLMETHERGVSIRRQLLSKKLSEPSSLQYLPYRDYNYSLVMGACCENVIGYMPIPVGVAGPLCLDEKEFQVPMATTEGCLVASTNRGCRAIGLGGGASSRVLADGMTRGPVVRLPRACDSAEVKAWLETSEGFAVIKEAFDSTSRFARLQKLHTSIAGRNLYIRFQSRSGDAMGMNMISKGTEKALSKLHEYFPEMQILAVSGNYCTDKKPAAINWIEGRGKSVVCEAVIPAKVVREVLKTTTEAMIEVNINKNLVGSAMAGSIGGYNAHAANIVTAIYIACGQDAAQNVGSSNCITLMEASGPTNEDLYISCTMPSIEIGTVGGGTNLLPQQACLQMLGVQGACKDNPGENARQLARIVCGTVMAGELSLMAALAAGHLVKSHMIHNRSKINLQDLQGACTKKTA
# Chain of UniProt P09211 (P09211 whole entry, looked up): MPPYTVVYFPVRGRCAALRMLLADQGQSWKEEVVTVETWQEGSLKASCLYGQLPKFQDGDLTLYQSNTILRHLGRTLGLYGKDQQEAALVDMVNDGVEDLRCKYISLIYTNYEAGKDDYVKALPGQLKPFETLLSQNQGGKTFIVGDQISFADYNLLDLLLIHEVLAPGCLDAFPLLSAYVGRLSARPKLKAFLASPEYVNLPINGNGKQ
# Chain of UniProt Q9Y6M1 (Q9Y6M1 whole entry, looked up): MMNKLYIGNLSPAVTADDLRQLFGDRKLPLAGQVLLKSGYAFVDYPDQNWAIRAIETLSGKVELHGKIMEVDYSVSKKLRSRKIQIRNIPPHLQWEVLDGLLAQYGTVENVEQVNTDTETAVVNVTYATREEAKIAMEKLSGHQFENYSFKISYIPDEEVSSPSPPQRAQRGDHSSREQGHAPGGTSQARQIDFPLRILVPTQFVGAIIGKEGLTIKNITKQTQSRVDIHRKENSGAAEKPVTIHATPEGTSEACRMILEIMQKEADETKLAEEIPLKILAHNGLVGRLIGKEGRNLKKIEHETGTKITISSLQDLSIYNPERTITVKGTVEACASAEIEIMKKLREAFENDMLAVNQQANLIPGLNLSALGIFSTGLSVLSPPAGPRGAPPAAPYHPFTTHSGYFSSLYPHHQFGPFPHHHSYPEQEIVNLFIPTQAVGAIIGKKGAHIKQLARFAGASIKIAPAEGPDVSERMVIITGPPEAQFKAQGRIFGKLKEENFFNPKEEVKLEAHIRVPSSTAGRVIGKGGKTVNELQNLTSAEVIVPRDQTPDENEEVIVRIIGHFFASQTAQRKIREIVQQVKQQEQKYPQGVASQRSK
# Chain of UniProt Q9H0R4 (Q9H0R4 whole entry, looked up): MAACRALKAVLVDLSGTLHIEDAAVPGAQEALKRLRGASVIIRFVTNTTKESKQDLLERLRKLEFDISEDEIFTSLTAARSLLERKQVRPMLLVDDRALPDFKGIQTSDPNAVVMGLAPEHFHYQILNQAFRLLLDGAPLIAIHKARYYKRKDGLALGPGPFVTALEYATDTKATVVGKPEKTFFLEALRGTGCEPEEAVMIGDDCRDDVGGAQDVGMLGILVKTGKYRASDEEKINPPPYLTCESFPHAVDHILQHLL
# Chain of UniProt P05362 (P05362 whole entry, looked up): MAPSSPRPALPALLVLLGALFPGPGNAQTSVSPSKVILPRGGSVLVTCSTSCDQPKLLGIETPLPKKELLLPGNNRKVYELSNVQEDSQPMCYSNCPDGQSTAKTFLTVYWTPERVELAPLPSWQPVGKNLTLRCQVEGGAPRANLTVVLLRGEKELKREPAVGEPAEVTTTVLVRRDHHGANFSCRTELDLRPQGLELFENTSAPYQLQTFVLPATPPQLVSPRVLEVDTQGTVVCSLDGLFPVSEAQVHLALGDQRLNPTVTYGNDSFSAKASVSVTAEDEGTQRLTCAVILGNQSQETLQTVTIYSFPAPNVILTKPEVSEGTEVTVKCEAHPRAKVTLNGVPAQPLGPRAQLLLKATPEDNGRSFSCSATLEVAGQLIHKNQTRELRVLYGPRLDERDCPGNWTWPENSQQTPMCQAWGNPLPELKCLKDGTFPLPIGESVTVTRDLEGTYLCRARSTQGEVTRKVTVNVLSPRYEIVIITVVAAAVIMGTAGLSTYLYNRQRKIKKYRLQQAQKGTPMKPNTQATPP
# Chain of UniProt P13807 (P13807 whole entry, looked up): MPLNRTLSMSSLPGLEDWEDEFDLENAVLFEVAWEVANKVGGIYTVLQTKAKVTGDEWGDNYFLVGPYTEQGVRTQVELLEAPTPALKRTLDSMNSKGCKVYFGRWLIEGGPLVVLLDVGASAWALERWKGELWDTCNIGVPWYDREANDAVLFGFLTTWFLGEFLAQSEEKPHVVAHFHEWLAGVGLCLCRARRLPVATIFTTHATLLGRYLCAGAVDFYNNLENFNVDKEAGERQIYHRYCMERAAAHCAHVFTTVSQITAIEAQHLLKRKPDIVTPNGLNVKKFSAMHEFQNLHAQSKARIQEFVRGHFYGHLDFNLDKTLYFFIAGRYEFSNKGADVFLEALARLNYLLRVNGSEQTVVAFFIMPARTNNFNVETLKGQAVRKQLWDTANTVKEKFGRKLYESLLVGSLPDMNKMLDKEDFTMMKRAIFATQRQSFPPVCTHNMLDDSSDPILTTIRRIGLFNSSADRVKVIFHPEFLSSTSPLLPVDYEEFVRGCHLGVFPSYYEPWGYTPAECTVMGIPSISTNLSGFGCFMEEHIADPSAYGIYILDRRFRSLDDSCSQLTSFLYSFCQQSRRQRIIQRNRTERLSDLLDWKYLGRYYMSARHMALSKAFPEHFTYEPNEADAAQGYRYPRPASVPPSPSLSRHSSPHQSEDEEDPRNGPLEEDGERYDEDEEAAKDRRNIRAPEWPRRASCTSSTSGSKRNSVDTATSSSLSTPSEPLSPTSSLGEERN
# Chain of UniProt P48507 (P48507 whole entry, looked up): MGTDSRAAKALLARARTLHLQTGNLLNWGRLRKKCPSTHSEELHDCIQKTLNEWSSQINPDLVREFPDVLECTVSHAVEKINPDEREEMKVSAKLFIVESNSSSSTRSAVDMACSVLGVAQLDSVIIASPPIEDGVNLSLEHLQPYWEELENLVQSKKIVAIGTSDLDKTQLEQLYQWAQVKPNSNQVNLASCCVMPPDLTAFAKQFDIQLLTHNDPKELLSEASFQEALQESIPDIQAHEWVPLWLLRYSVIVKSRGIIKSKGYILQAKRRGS
# Chain of UniProt Q9H0R8 (Q9H0R8 whole entry, looked up): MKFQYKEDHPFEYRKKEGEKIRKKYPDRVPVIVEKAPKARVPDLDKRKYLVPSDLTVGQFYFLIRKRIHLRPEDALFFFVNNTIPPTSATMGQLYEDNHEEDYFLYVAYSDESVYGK
# Chain of UniProt P01112 (P01112 whole entry, looked up): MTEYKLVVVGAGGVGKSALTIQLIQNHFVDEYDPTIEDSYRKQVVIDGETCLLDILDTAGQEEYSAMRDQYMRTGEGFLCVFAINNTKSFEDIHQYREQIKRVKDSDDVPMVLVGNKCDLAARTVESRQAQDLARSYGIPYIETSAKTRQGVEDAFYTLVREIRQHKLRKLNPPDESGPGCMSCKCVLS
# Chain of UniProt O94925 (O94925 whole entry, looked up): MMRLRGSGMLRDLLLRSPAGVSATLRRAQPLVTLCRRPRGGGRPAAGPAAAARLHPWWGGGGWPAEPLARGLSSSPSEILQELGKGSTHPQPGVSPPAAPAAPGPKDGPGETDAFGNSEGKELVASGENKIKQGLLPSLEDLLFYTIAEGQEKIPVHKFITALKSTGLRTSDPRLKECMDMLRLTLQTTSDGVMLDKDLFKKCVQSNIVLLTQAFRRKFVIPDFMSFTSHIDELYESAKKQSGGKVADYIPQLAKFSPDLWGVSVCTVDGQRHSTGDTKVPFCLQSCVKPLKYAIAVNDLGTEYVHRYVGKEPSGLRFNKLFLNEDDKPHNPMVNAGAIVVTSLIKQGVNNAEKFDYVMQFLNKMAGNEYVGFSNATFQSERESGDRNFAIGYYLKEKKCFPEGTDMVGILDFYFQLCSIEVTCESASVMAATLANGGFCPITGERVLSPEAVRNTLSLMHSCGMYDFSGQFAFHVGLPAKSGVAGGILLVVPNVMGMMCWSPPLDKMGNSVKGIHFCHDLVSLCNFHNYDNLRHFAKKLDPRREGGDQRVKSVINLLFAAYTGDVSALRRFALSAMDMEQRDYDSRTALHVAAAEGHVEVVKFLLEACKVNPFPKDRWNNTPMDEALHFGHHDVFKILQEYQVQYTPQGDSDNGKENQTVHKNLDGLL
row,Target,log2 fold change
1,GCLM (UniProt P48507),0.012
2,HDAC6 (UniProt Q9UBN7),0.034
3,GLS (UniProt O94925),0.022
4,HRAS (UniProt P01112),0.027
5,HMGCR isoform 3 (UniProt P04035),-0.29
6,IGF2BP2 (UniProt Q9Y6M1),0.24
7,GYS1 (UniProt P13807),0.782 (active)
8,GEMIN2 (UniProt O14893),0.002
9,HHEX (UniProt Q03014),-0.076
10,GABARAPL1 isoform 2 (UniProt Q9H0R8),-0.041
11,GSTP1 (UniProt P09211),-0.03
12,HMGN2 (UniProt P05204),0.111
13,HDHD2 (UniProt Q9H0R4),-0.069
14,FBXO9 (UniProt Q9UK97),-0.065
15,ICAM1 (UniProt P05362),-0.007
16,HNRNPF (UniProt P52597),0.046
